From PubChem
The list is not random: actives were taken first. Their share in the collection is about 11%.
ALDH1A1 inh – qHTS Assay for Inhibitors of Aldehyde Dehydrogenase 1 (ALDH1A1); Purified ALDH1A1, NADH fluorescence, propionaldehyde substrate; Potency, µM (top dose mostly 75.3 µM), for inactives: at the top dose activity, negative = inhibition, hits mostly inhibitors; 7.3% of 220,000 active; AID 1030, 2008;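 note: potency is the fitted concentration of half-maximal effect; plate controls were no enzyme wells and a reference inhibitor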
Target sequence (P00352 whole entry, looked up): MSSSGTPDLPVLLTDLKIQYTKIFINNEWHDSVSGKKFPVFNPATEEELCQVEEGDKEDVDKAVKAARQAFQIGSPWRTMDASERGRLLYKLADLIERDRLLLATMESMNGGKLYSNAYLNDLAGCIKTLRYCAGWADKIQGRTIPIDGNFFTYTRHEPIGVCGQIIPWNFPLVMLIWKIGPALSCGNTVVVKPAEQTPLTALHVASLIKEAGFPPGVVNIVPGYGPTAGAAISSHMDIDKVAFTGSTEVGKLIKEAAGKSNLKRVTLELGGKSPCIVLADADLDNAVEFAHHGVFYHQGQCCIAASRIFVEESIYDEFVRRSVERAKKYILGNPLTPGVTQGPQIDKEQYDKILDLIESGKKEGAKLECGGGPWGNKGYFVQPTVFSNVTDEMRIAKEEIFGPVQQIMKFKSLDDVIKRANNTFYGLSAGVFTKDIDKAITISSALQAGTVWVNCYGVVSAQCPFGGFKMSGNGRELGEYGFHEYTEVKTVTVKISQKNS
PNC inhibitor – High Content Assay for Compounds that inhibit the Assembly of the Perinucleolar Compartment | activity change (PNC), negative = inhibition, % at 10 µM | PC3M PTB-GFP, PNC prevalence imaging, 16 h; active compounds read low | AID 2417, 2010 | 3.1% of 140,000 active;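 active = readout at or below -70, meaning at least 70% loss of cells showing the perinucleolar compartment, a nuclear body marking cancer cells; inconclusive = readout between -30 and a set limit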;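 note: plate controls were DMSO wells for no effect and camptothecin positive control wells for full effect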
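Read-out is percentage of cells bearing a perinucleolar compartment, from automated 20x imaging of fixed, Hoechst-stained PC3M PTB-GFP cells. Cells were seeded 4 h, then exposed 16 h to compound (23 nl of library stock) in duplicate plates.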
HPGD block – qHTS Assay for Inhibitors of HPGD (15-Hydroxyprostaglandin Dehydrogenase). 15-hydroxyprostaglandin dehydrogenase [NAD(+)] (Homo sapiens), P15428. 4.3% of 150,000 active. Potency, µM, for inactives: at the top dose activity change, negative = inhibition, actives largely listed as inhibitors. purified HPGD, NADH fluorescence kinetic, PGE2 substrate; note: potency is the fitted concentration of half-maximal effect
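20 nM HPGD preincubated 15 min at room temperature with compound in 50 mM Tris-HCl pH 8, 0.01% Tween 20. Started with 1 mM NAD+ and 30 uM prostaglandin E2; NADH fluorescence (360/450 nm) read 5 times over 30-s intervals, last minus first.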
Starred values were filed as active, the others as inactive; u = inconclusive; x = not tested or not shown; [ ] = another dose, or the depositor's remark. Unless noted, calls come from the whole dose curve; as a rule, active = well fitted inhibition curve with a large enough effect (not every such curve was filed as active); inconclusive = small, poorly fitted or top-dose-only effect, or another doubt; inactive = no such curve, though single readings can be large or run the other way. Unless noted, % is set by controls: 0 for no effect and ±100 for the full control effect.

SMILES	ALDH1A1 inh	PNC inhibitor	HPGD block
CO/N=C/NC(=O)c1c(OC)ccnc1Oc1cccc(C(F)(F)F)c1	2%	4	0%
Cc1ccc(-n2c(C)cc3c2CC(C)(C)CC3=O)cc1C	u	-85*	-4%
COc1ccccc1OC[C@H](O)COC(N)=O	-12%[20.9 µM]	x	6%
COC(=O)c1c(C(=O)OC)c(-c2ccc(Cl)cc2)n2c1CS(=O)(=O)C2	2%	x	x
CCC(=O)N1CCN(c2ccc(NC(=S)NC(=O)c3cccc([N+](=O)[O-])c3)cc2)CC1	u	-7	-3%
CCC(=O)N1CCN(c2ccc(Cl)cc2NC(=O)Cc2ccc(Cl)cc2)CC1	u	-82*	-9%
Cc1ccc(S(=O)(=O)Cc2ccc(C(=O)N3CCc4ccccc4C3)o2)cc1	1%	35	-16%
CCCC(=O)Nc1cc(-c2nn(C)c(=O)c3ccccc23)ccc1N1CCOCC1	28µM*	25	-13%
Cc1ccc(S(=O)(=O)N[C@H]2COC(=O)C/C=C\[C@@H](C)[C@H](NS(=O)(=O)c3ccc(C)cc3)COC(=O)[C@H](C)NC(=O)C/C=C\[C@H]2C)cc1	3%[13.5 µM]	x	x
CCN1C(=S)SC(=O)C1=C1C=C(C)N(Cc2ccco2)C(C)=C1	2.5µM*	-7	-29%
C/C=C/OC(=O)NC(c1ccccc1)[C@@]1(C(=O)OC)CCCC1=O (some centres undefined)	6%[13.5 µM]	x	x
O=C(O)CCSCc1ccc(I)cc1	4%[13.5 µM]	x	-6%
O=C(NC1CCN(C(=S)NCCc2ccccc2)CC1)C1CCCCC1	-1%	x	x
O=C(Nc1cccc(S(=O)(=O)N2CCOCC2)c1)c1cnccn1	7%	x	x
Oc1csc(Cc2nc(-c3ccc(-c4ccccc4)cc3)cs2)n1	u	-2	-27%
Cc1ccc([C@@H]2C3COCC=C3C(C#N)=C(N)C2(C#N)C#N)o1 (some centres undefined)	u	16	u
Cc1nc2cccc(C)n2c(=O)c1Cl	5%	-1	-15%
Cc1ccc(CNCC(=O)Nc2cccc(S(=O)(=O)NC3=NCCCCC3)c2)cc1	-4%	x	x
O=C(NCCSc1c[nH]c2ccccc12)c1ccco1	-2%	-5	16µM*
CC(=O)Nc1ccc(NC(=O)c2cccc3c2-c2ccccc2C3=O)cc1	-4%	x	x
CCOc1ccc(NC(=O)CCCn2c(=S)[nH]c3ccsc3c2=O)cc1	14%	x	x
Cc1cc(NC(=O)CCS(=O)(=O)c2nc(-c3ccccc3)cc(C(F)(F)F)n2)no1	-1%	34	u
Cc1ccc2c(c1)C(c1ccc(F)cc1)N(C(=O)c1cc3ccccc3oc1=O)CC(=O)N2 (centres undefined)	u	-89*	-6%
COc1c(C)cc(C(=O)C2CCCN(Cc3c(C)n(C)n(-c4ccccc4)c3=O)C2)cc1C (centres undefined)	1%	x	x
COc1ccc(Cn2nnnc2CN(Cc2cc3ccc(C)cc3[nH]c2=O)C2CCCC2)cc1	22µM*	22	-5%
SMILES	ALDH1A1 inh	PNC inhibitor	HPGD block
NNC(=O)Cc1cn(-c2ncc(C(F)(F)F)cc2Cl)c2ccccc12	-4%	-10	-14%
CC(C)C1Cc2c(C#N)c(N)sc(=S)c2CO1 (centres undefined)	u	-11	-10%
CCn1c(=O)cc(SCC(=O)NCc2ccccn2)c2ccccc21	-8%	-7	u
CCCN(CCC)S(=O)(=O)c1ccc(C(=O)Nc2cc3oc4ccccc4c3cc2OC)cc1	u	4	-23%
O=C(c1cccc(F)c1)N1CCC[C@@]2(CCN(Cc3ccccc3)C2)C1	-7%	x	18µM*
Cc1ccccc1CN1CCNC(=O)C1CC(=O)O (centres undefined)	u	-84*	-1%
COC(=O)C1=NOC2(C=C(Br)C(OC)=C(Br)C2=O)C1 (centres undefined)	-13%[13.5 µM]	x	x
O=C(Nc1ccccn1)C1CCN(S(=O)(=O)c2cccc3nonc23)CC1	28µM*	7	-16%
FC(F)(F)c1cnc(NNC(=S)Nc2cccnc2)c(Cl)c1	2.2µM*	x	x
Cc1ccc(N(C(=O)C2CCCC2)C2C=CS(=O)(=O)C2)cc1C (centres undefined)	-6%	7	-5%
CC(C)CC(=O)N1CCN(c2ccc([N+](=O)[O-])cc2Cl)CC1	32µM*	24	-11%
COC(=O)C1=C(CSCc2ccco2)NC(=O)NC1c1cc(C)ccc1C (centres undefined)	u	9	-10%
CCOC(=O)C1(Cc2ccc(OC)cc2)CCN(S(C)(=O)=O)CC1	18%	x	x
O=C(CNC(=O)c1cccs1)c1ccc(F)cc1	8%	67	-12%
N#Cc1ccc(CSc2nnc(-c3ccccc3)n2Cc2ccco2)cc1	-3%	-25	-6%
CC(=O)N1CCN(c2ccc(NC(=O)c3ccc(OCc4ccccc4)cc3)cc2)CC1	-8%	x	x
COc1ccc(C(=O)NCC23C=CC(O2)C2C(=O)N(Cc4ccccc4)C(=O)C23)cc1 (centres undefined)	7.9µM*	-20	-7%
COc1ccc(OC)c2sc(N3CCCCC3)nc12	u	-18	16µM*
O=C1CC(N(Cc2ccco2)C(=O)Nc2ccc(F)cc2)C(=O)N1c1ccc(F)cc1 (centres undefined)	u	15	-9%
CCOC(=O)C(C)n1cnc2c(nnn2-c2cccc(Cl)c2)c1=O (centres undefined)	16%	-28	-18%
Cc1ccc(Cn2nnc3c(=O)n(CC(=O)NCc4ccccc4)cnc32)cc1	2%	x	x
Cc1ccc2c(CN3CCN(Cc4ccc5c(c4)OCO5)CC3)cc(=O)oc2c1C	25µM*	u	-18%
CC(NC(=O)CCSCCC(=O)NC(C)c1ccccc1)c1ccccc1 (centres undefined)	-2%	u	-13%
CC(=O)NN1C(=O)/C(=C\c2ccc(Br)o2)SC1=S	u	26	u
Cc1nn(CCO)c(C)c1Oc1ccccc1O	-6%	8	-3%
SMILES	ALDH1A1 inh	PNC inhibitor	HPGD block
Cc1nc2cc3nc(C)sc3cc2s1	1.8µM*	25	13µM*
COc1ccc(-n2c(C)c(C(C)=O)c(C(C)=O)c2C)cc1	8%	-14	-4%
COc1ccccc1-n1cc(CN2CCCC(CO)(Cc3cccc(Cl)c3)C2)cn1 (centres undefined)	8%	x	x
Cc1onc(NC(=O)CSCC(=O)O)c1Br	-6%	x	x
Cn1[nH]c(CSc2ccc(Cl)cc2)cc1=O	1.8µM*	x	x
CC1=C(C(=O)N2CCOCC2)C(c2ccc(C)cc2)NC(=S)N1 (centres undefined)	18µM*	51	x
COc1ccc(NC(=O)CN2CCCCC2)c([N+](=O)[O-])c1	7%	-90*	-12%
COCCNC(=O)c1ccccc1NC(=O)c1ccccc1N(C)S(C)(=O)=O	18%	-111*	-3%
Cn1c(SCC(=O)NCc2ccco2)nnc1-c1ccccc1	-1%	31	-6%
O=C(c1cccc(F)c1)N1CCC2(CC1)CN(C(c1ccccc1)c1ccccc1)C2	u	x	-14%
COc1cccc(CNC(=O)CCC2CCCN(C(=O)c3cc(C)on3)C2)c1 (centres undefined)	2%	x	x
